The results in this text go back to PubChem BioAssay (NCATS).

Molecules are shown by their SMILES. Inconclusive results are not listed. Calls of active or inactive are those of the source. Unless noted, how the calls were made is not given here.

A short description of test [1]: qHTS profiling for inhibitors of Plasmodium falciparum (DD2) proliferation (AID 743323). The following applies: lower = more inhibition; at 28.7 µM (top of the series) unless noted. The gist of the method:
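Parasite DNA quantified by SYBR Green fluorescence (ex 485, em 535 nm) after saponin/Triton lysis and overnight dark incubation. Cultures: 0.3% parasitemia, 2.5% hematocrit, 72 h, 37 C; data scaled between DMSO and 0.29 uM artemisinin.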
A general note: In qHTS, concentration-response curves come from the screen itself.

Test [2] is described as follows: qHTS profiling for inhibitors of Plasmodium falciparum (HB3) proliferation (AID 743324; active means well fitted curve in the direction sought with a large enough effect; an effect the other way counts as inactive or inconclusive;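 further: 100% = DMSO vehicle wells and 0% = artemisinin-treated control wells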). The settings on record: Plasmodium falciparum HB3 blood-stage proliferation; at 28.7 µM (top of the series) unless noted. The essentials: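 SYBR Green fluorescence (485 ex/535 em) of lysed cultures, incubated overnight at room temperature in the dark, quantifies parasite DNA. Infected erythrocytes at 0.3% parasitemia and 2.5% hematocrit were exposed 72 h; values normalized to DMSO and 0.29 uM artemisinin controls.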

Test [3] is described as follows: qHTS profiling of the MIPE4 collection as inhibitors of Plasmodium falciparum (3D7) proliferation (AID 743344).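 Further: scaled between DMSO vehicle wells and 0.29 µM artemisinin as full inhibition.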 The following applies: P. falciparum 3D7 in erythrocytes, SYBR Green DNA fluorescence, 72 h; at 28.5 µM (top of the series) unless noted. The gist of the method: (§1)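 Parasite DNA was quantified by SYBR Green I fluorescence (ex 485, em 535 nm) after overnight lysis in saponin/Triton buffer at room temperature. Cultures at 0.3% parasitemia and 2.5% hematocrit were first exposed to compound for 72 h at 37 C; signals were normalised to artemisinin (0.29 uM) and vehicle wells.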

Test [4] in a line: qHTS profiling of the MIPE4 collection as inhibitors of Plasmodium falciparum (DD2) proliferation (AID 743345). The settings on record: P. falciparum Dd2 in erythrocytes, SYBR Green DNA, 72 h; at 28.5 µM (top of the series) unless noted. The gist of the method:
as §1

Test [5] in a line: High-throughput drug toxicity screening in the BPDCN cell line Gen2.2 (AID 1224824).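 Further: cells exposed to compounds for 48 h before reading.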 The following applies: Gen2.2 BPDCN cells; at 45.8 µM (top of the series) unless noted. The essentials: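 CellTiter-Glo luminescence after 48 h compound exposure of Gen2.2 cells; percent activity set with DMSO as 100% and bortezomib (9.2 uM final) as 0%. Cells seeded at 500 per well, RPMI + 10% FBS, 37 °C.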

Test [6] can be described thus: High-throughput drug toxicity screening in the BPDCN cell line Cal-1 (AID 1224825). The following applies: Cal-1 BPDCN cell viability, qHTS; at 45.8 µM (top of the series) unless noted. The gist of the method: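 Viability of the BPDCN line Cal-1 is measured as ATP-based luminescence (CellTiter-Glo) following 48 h incubation with compounds. Percent activity uses DMSO-treated wells as 100% and 9.2 uM bortezomib as 0%.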

Test [7] is described as follows: qHTS assay for measurement of the activity of small molecule inhibitors on Zika virus induced Caspase-3 activity in human iPSC derived neural progenitor cells (hNPCs) (AID 1224857; active means well fitted curve in the direction sought with a large enough effect; an effect the other way counts as inactive or inconclusive; further: % of control where 0% means no effect; nearly all actives have a fitted effect of over 65% in size). The essentials:
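Pretreat hNPCs with compound 1 h; infect ZIKV 2 FFU/cell; 6 h 37 C, 5% CO2; Caspase-Glo 3/7, 30 min RT; luminescence; normalize to no-virus and virus-only wells.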

The nature of test [8]: qHTS Screen of the MIPE 4.0 Collection Against Ewings Sarcoma (TC71) (AID 1259253; active means well fitted curve in the direction sought with a large enough effect; an effect the other way counts as inactive or inconclusive; further: nearly all actives have a fitted effect of over 40% in size; further: potency means the concentration at half of the fitted maximal effect). The gist of the method: (§2)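 Measured: ATP luminescence (CellTiter-Glo) 10 min after reagent addition, following 48 h drug treatment. Relative luciferase units converted to percent activity, with no-cell wells as full and DMSO wells as zero inhibition.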
A short description of test [9]: Identifying Small Molecule Inhibitors of Pancreatic Cancer Stem Cells (A2780, Spheroid) (AID 1259357; active means well fitted curve in the direction sought with a large enough effect; an effect the other way counts as inactive or inconclusive;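 further: spheroids pre-formed over 14 days in stem cell medium on hydrogel; compound exposure lasted 48 h before the ATP luminescence read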). The settings on record: Potency: A2780 spheroid viability. The essentials:
(§3)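 Spheroids grown 14 days in stem cell media on hydrogel-coated nonadherent plates; 2D lines seeded directly. Compounds added after 4 h attachment, 48 h at 37C, 5% CO2; CellTiter-Glo luminescence normalized to DMSO (no inhibition) and no-cell wells (full inhibition).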

Test [10] can be described thus: Identifying Small Molecule Inhibitors of Pancreatic Cancer Stem Cells (SN12C, Adherent) (AID 1259358; active means well fitted curve in the direction sought with a large enough effect; an effect the other way counts as inactive or inconclusive;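 further: cell survival measured after 48 h of compound exposure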). The gist of the method: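 After a 4 h attachment period, compounds were pinned into wells and cultures held 48 h under standard incubator conditions. Viability was then measured as CellTiter-Glo luminescence following 10 min at room temperature.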
The nature of test [11]: qHTS profiling of the MIPE4 collection as inhibitors of Plasmodium falciparum (DD2) proliferation (Rep 2) (AID 743346). The following applies: P. falciparum Dd2 in erythrocytes, SYBR Green DNA, 72 h; at 28.5 µM (top of the series) unless noted. The essentials: as §1
Test [12] is described as follows: qHTS profiling of the MIPE4 collection as inhibitors of Plasmodium falciparum (HB3) proliferation (AID 743347).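 Further: plate controls were DMSO vehicle wells for no effect and artemisinin wells for full effect.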 The settings on record: P. falciparum HB3 in erythrocytes, SYBR Green DNA, 72 h; at 28.5 µM (top of the series) unless noted. The essentials:
as §1

A short description of test [13]: qHTS Screen of the MIPE 4.0 Collection Against Ewings Sarcoma (RDES) (AID 1259252; active means well fitted curve in the direction sought with a large enough effect; an effect the other way counts as inactive or inconclusive; further: nearly all actives have a fitted effect of over 35% in size; further: potency means the concentration at half of the fitted maximal effect). The gist of the method:
as §2

The nature of test [14]: qHTS Screen of the MIPE 4.0 Collection Against Ewings Sarcoma (TC32) (AID 1259256; active means well fitted curve in the direction sought with a large enough effect; an effect the other way counts as inactive or inconclusive; further: potency means the concentration at half of the fitted maximal effect; nearly all actives have a fitted effect of over 45% in size). The gist of the method: as §2
Test [15] can be described thus: qHTS assay for measurement of the activity of small molecule inhibitors on Zika virus induced Caspase-3 activity in human astrocytoma cells (AID 1224859; active means well fitted curve in the direction sought with a large enough effect; an effect the other way counts as inactive or inconclusive;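 further: plate controls were ZIKV-infected untreated cells for no effect and uninfected cells for full effect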). The gist of the method:
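Human SNB-19 astrocytoma cells in RPMI 1640 with 10% FBS receive compound one hour ahead of Zika virus at 2 FFU/cell. After 6 h infection, caspase-3/7 activity is detected by Caspase-Glo luminescence.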

Test [16] can be described thus: qHTS Screen of the MIPE 4.0 Collection Against Ewings Sarcoma (EW8) (AID 1259255; active means well fitted curve in the direction sought with a large enough effect; an effect the other way counts as inactive or inconclusive; further: nearly all actives have a fitted effect of over 35% in size; further: potency means the concentration at half of the fitted maximal effect;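 on viability: 100% = DMSO-treated cells and 0% = medium-only wells without cells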). The gist of the method: as §2
A short description of test [17]: Identifying Small Molecule Inhibitors of Pancreatic Cancer Stem Cells (SN12C, Spheroid) (AID 1259360; active means well fitted curve in the direction sought with a large enough effect; an effect the other way counts as inactive or inconclusive; further: potency means the concentration at half of the fitted maximal effect). The following applies: Potency: SN12C spheroid viability. The gist of the method: as §3
The nature of test [18]: qHTS assay to identify small molecule inhibitors of chordoma cells - UCH-2 (AID 1259356; active means well fitted curve in the direction sought with a large enough effect; an effect the other way counts as inactive or inconclusive; further: on the % scale 0 is the no-effect control and ±100 the full control effect).
Test [19] can be described thus: Identifying Small Molecule Inhibitors of Pancreatic Cancer Stem Cells (Panc1, Spheroid) (AID 1259359; active means well fitted curve in the direction sought with a large enough effect; an effect the other way counts as inactive or inconclusive;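 further: potency means the concentration at half of the fitted maximal effect; compound exposure lasted 48 h before reading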). The essentials: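 Adherent (2D) versus sphere (3D) formats; spheres generated 14 d in SCM beforehand. Compound transferred by pin tool after 4 h, 48 h incubation, CellTiter-Glo endpoint.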

In the case of `Cc1ccc(NC(=O)c2ccc(CN3CCN(C)CC3)cc2)cc1Nc1nc(-c2cccnc2)cs1`, in test [1], the activity, percent of control came to 5.7%. This molecule also displayed a remaining proliferation (% of control), lower = more inhibition in [2] of 4.39%. Further, in [3], the parasite growth, % of DMSO control was 9.29%. The parasite growth remaining, % of DMSO control (lower = more inhibition) in [4] amounted to 12%. For the same molecule, the cell viability, % of control (lower = more cytotoxic) in [5] stood at 14.8%. Moreover, the viability (% of control) in test [6] stood at 6.7%. The Potency entry in test [7], in test [9] and in [10] was “inactive” throughout. The Potency in test [8] was 23.5 µM (active).

Consider `Cc1cc(C(C)Nc2ccccc2)c2nc(N3CCOCC3)cc(=O)n2c1` (stereo unspecified), for which, in test [4], the parasite growth remaining, % of DMSO control (lower = more inhibition) was found to be 71.3%. Besides, the parasite growth, % of control (lower = inhibition) in [11] was 31.1%. The molecule further yielded a growth, % of control in test [12] of 15.4%. For the same molecule, the cell viability, % of control (lower = more cytotoxic) in test [5] worked out at 47.8%. For the same molecule, in [6], the viability (% of control) was determined as 62.3%. Moreover, the Potency result in test [7] was “inactive”. Moreover, the Potency in test [13] and in [14] was 23.5 µM (active) in each case.

For `O=C(O)C1=NC(C(=O)O)CC(C=CN2c3cc(O)c(OC4OC(CO)C(O)C(O)C4O)cc3CC2C(=O)O)=C1` (stereo unspecified), in [4], the parasite growth remaining, % of DMSO control (lower = more inhibition) was determined as 104%. This molecule showed a parasite growth, % of control (lower = inhibition) in test [11] of 76.3%. Also, the growth, % of control in test [12] worked out at 92%. Besides, the cell viability, % of control (lower = more cytotoxic) in test [5] came to 267%. The viability (% of control) in test [6] is 136%. The Potency result in test [7], in test [15] and in test [16] was “inactive” each time.

For the molecule `COc1ccc2c(c1)CC[C@H]1[C@@H]2CC[C@]2(C)[C@@H](NCCCCCCN3C(=O)C=CC3=O)CC[C@H]12`, in test [4], the parasite growth remaining, % of DMSO control (lower = more inhibition) was determined as 95.3%. For the same molecule, the cell viability, % of control (lower = more cytotoxic) in test [5] was found to be 154%. Moreover, the viability (% of control) in test [6] is 43%. Further, in [7], the Potency entry is “inactive”. Besides, the Potency is 16.6 µM (active) in [8] and 20.9 µM (active) in [17].

As to `NCC1CCC(C(=O)O)CC1` (stereo unspecified), the result in test [18] was inactive.

Regarding `CN(C)CCN(C)C(=O)c1ccc(NC(=O)Nc2ccc(-c3nc(N4CCOCC4)c4ccn(CC(F)(F)F)c4n3)cc2)cc1`, the Potency in [19] is 6.62 µM (active).

With `CO[C@H]1O[C@@H]2O[C@@]3(C)CC[C@@H]4[C@@H](C)CC[C@@H]([C@H]1C)[C@@]24OO3`, in test [3], the parasite growth, % of DMSO control worked out at 20.7%. Also, in test [11], the parasite growth, % of control (lower = inhibition) amounted to 9.94%. This molecule displayed a growth, % of control in test [12] of 46%. In addition, in test [6], the viability (% of control) is 31.3%. Besides, the Potency result in test [7] and in [15] was “inactive” each time. For the same molecule, the Potency in test [8] is 4.69 µM (active); in test [16] it was 5.9 µM (active).

In test [3], `NCc1c[nH]c(=S)n1[C@H]1CCc2c(F)cc(F)cc2C1` came in with a parasite growth, % of DMSO control of 15.7%. In addition, the parasite growth remaining, % of DMSO control (lower = more inhibition) in test [4] is 12.9%. The same molecule gave a parasite growth, % of control (lower = inhibition) in [11] of 13.8%. Besides, the growth, % of control in test [12] is 4.48%. The viability (% of control) in test [6] is 34.2%. Besides, the Potency result in test [7] and in test [15] was “inactive” in each case. Moreover, the values for the Potency in test [8], in test [16] and in test [14] were 20.9 µM (active), 23.5 µM (active) and 23.5 µM (active), respectively.

In turn, `NC[C@H]1O[C@H](O[C@@H]2[C@@H](O)[C@@H](O[C@H]3O[C@H](CO)[C@@H](O)[C@H](N)[C@@H]3O)[C@H](N)C[C@@H]2N)[C@H](O)[C@@H](O)[C@H]1O` returned a parasite growth, % of DMSO control in test [3] of 96.1%. Further, the parasite growth remaining, % of DMSO control (lower = more inhibition) in test [4] came out at 100%. This molecule registered a growth, % of control in test [12] of 66.9%. For the same molecule, the viability (% of control) in [6] was determined as 98.4%. Besides, the Potency entry in test [7], in test [15], in test [13], in [8] and in test [16] was “inactive” each time.
